Experimental data: PubChem BioAssay
Activity calls are given as the source filed them.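 Rule for the calls, unless noted: active = inhibition of the reporter signal at or above 50%; inactive = inhibition below 50%.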

Columns and labels:
[1] = inhibitors of TNFa-induced NFkB p65 translocation, primary screen, imaging, HUVEC, MLSMR starter and 10KST1 sets (AID 438;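 active = inhibition above 20% together with a positive visual image hit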;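 note: compound added about 3h40 before a 20 min TNFalpha stimulation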;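 for inhibition: signal is the nuclear over cytoplasmic p65 intensity ratio per well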); conditions: HUVEC TNFa-induced p65 nuclear translocation; cell count: measured here: nuclei count (cytotoxicity indicator), at 2.08 µM; inhibition: at 2 µM, stronger effect = higher value, 0% TNFa-plus-vehicle, 100% no-TNFa wells
[2] = reduction of polyQ htt aggregates in cells – imaging, exon1htt(103Q)mCFP cells, high-content imaging, primary screen (AID 483;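 active = visual image review flags a hit and inhibition of aggregation exceeds 20%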;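 note: compound exposure lasted 3 days before fixation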;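 for nuclei count: percent of the per-plate median nuclei count of sample wells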); conditions: exon1htt(103Q)mCFP cell line, aggregate imaging, at 2 µM; inhibition of aggregation: stronger effect = higher value; nuclei count: measured here: cell count, toxicity
[3] = endothelial E-selectin expression blockers – imaging, HUVEC, immunofluorescence, MLSMR starter and 10KST1 sets, primary screen (AID 487;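 active = visually confirmed hit in the image check and inhibition above 20%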;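 for inhibition: signal is fraction of cell area covered by stained E-selectin grains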;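 for nuclei count: 100% = median nuclei count of all wells on the same plate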); conditions: HUVEC TNFalpha-induced E-selectin immunofluorescence imaging, at 2 µM; inhibition: stronger effect = higher value; nuclei count: measured here: cell number, toxicity
[4] = biological target: Voltage-gated potassium channel subunit beta-2 (Rattus norvegicus) (UniProt P62483); assay: inhibitors of rat Kvbeta2 reductase activity – biochemical, NADPH fluorescence, primary screen (AID 622;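 active = fluorescence slope higher than the sample average by over 3 SD, cut at about -0.22 in these data, passing the limit was not always enough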;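 note: slope of raw intensity against log time taken from 70 to 1610 s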); conditions: recombinant KvBeta, 4-cyanobenzaldehyde reduction, at 10 µM, stronger effect = higher value
Chain of Voltage-gated potassium channel subunit beta-2 (Rattus norvegicus) (P62483 whole entry, looked up): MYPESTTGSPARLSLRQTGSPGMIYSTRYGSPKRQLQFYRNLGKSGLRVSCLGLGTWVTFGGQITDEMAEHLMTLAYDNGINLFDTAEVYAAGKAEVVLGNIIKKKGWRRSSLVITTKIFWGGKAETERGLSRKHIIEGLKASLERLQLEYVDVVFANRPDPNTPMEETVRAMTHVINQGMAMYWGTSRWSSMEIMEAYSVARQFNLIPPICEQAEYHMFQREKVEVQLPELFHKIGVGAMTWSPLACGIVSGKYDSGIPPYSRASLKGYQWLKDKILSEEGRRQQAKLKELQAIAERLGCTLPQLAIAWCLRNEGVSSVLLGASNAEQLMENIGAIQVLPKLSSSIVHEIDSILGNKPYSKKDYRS

[5] = biological target: Voltage-gated potassium channel subunit beta-2 (Rattus norvegicus) (UniProt P62483); assay: enhancers of rat Kvbeta2 NADPH turnover – biochemical, NADPH fluorescence, primary screen (AID 623;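 active = NADPH fluorescence slope more negative than the mean of all samples by about 3 SD, 99.7% confidence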;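 note: fluorescence intensity change per second fitted from 20 to 320 s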); conditions: Recombinant KvBeta, NADPH fluorescence decrease slope, 10 min; at 10 µM; stronger effect = lower value
[6] = biological target: Alpha-2C adrenergic receptor (Homo sapiens) (UniProt P18825); assay: compounds altering alpha2C-coupled GIRK flux – cell-based, HEK293 alpha2C/GIRK1/2, thallium flux, primary screen (AID 624;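 active = fluorescence slope after compound addition differing from the mean of all screened samples at 99.7% confidence, in either direction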;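 note: slope of fluorescence ratio to pre-addition baseline per second over 15 to 24 s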); conditions: thallium flux BTC fluorescence, at 10 µM, actives lie on both sides
Chain of Alpha-2C adrenergic receptor (Homo sapiens) (P18825 whole entry, looked up): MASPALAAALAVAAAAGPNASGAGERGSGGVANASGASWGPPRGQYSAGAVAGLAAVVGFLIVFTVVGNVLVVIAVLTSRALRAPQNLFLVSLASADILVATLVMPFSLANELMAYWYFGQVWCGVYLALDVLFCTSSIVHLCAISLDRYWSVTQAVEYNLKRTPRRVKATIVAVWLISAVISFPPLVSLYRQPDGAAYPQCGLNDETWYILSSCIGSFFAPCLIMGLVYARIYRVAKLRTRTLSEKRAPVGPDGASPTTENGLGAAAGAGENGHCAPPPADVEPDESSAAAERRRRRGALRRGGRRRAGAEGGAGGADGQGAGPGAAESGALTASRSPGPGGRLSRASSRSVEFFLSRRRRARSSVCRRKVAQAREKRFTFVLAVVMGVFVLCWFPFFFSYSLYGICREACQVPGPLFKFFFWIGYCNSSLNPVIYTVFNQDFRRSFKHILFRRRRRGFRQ

[7] = blockers of RIG-like receptor reporter activation – cell-based, Sendai virus stimulus, luciferase, 10K MLSCN set, TLR/RLR signaling modifier project, primary screen (AID 602276;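 active = inhibition at or above 50% at 10 µM; inactive = inhibition below 50%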;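 note: firefly luciferase from ISG56 promoter only with Renilla not read in this screen; 0% = Sendai virus plus DMSO and 100% = medium plus DMSO without virus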); conditions: HEK293 RL24 IRF3 luciferase reporter, at 10 µM, stronger effect = higher value
[8] = TLR3 IRF3 reporter activation blockers – cell-based, poly I:C stimulus, luciferase, 10K MLSCN set, primary screen (AID 602277); conditions: HEK293-TLR3 RL24 IRF3 luciferase reporter, at 10 µM, stronger effect = higher value

Compound | cell count [1] | inhibition [1] | inhibition of aggregation [2] | nuclei count [2] | inhibition [3] | nuclei count [3] | fluorescence slope [4] | NADPH fluorescence slope [5] | slope [6] | inhibition [7] | inhibition [8]
Cc1ccc(NC(=O)CSc2nnc(-c3cnccn3)n2Cc2ccco2)cc1C | 228 | -3.5% (inactive) | 4.6% (inactive) | 76.2% | 35.1% (inactive) | 65.4% | -0.418 (inactive) | 3.1e-05 (inactive) | 0.00338 (inactive) | 6.92% (inactive) | 17.3% (inactive)
CCC(C)(C(=O)NC1CCCCC1)N(CC1CCCO1)C(=O)c1ccccn1 (stereo not drawn) | 345 | 3% (inactive) | 6.3% (inactive) | 90.8% | -5.3% (inactive) | 104% | -0.418 (inactive) | -8.5e-05 (inactive) | 0.0062 (inactive) | 15.2% (inactive) | 26.8% (inactive)
Cc1ccc(-c2nnc(N(C)C(=O)c3ccccn3)s2)cn1 | 500 | 6.8% (inactive) | -1.4% (inactive) | 105% | -60.4% (inactive) | 97.9% | -0.495 (inactive) | -4.7e-05 (inactive) | 0.00529 (inactive) | -13% (inactive) | -49% (inactive)
Cc1nc2ccc(S(=O)(=O)NC(C(=O)Nc3nccs3)C(C)C)cc2s1 (stereo not drawn) | 549 | -6.2% (inactive) | -4.4% (inactive) | 95.9% | -17.1% (inactive) | 120% | -0.589 (inactive) | -2.2e-05 (inactive) | 0.00646 (inactive) | 13.6% (inactive) | 30.5% (inactive)
COc1ccc(CC(NC(C)=O)C(=O)N2CCN(C(=O)N(C(C)C)C(C)C)CC2)cc1 (stereo not drawn) | 309 | -4% (inactive) | -9.5% (inactive) | 91.9% | -29.4% (inactive) | 100% | -0.397 (inactive) | -6.6e-05 (inactive) | 0.00701 (inactive) | 4.31% (inactive) | 3.57% (inactive)
c1ccc(-n2cnc3cc(NCc4ccccn4)ccc32)cc1 | 469 | -5.7% (inactive) | 25.1% (inactive) | 102% | -28.1% (inactive) | 183% | -0.596 (inactive) | -4.4e-05 (inactive) | 0.00529 (inactive) | 20.8% (inactive) | -8.3% (inactive)
O=S(=O)(c1cc(Cl)ccc1Br)N1CCOCC1 | 450 | 10.6% (inactive) | -0.6% (inactive) | 90.7% | -192% (inactive) | 133% | -0.431 (inactive) | -7.3e-05 (inactive) | 0.00323 (inactive) | 6.91% (inactive) | 35.8% (inactive)
O=C(O)CC1=C(O)C(=O)N(c2ccccc2)C1c1ccccc1 (stereo not drawn) | 405 | 1.1% (inactive) | 6.7% (inactive) | 111% | -61.5% (inactive) | 117% | -0.391 (inactive) | -4e-05 (inactive) | 0.00537 (inactive) | 4.01% (inactive) | 29.8% (inactive)
CCCCOCCCNC(=O)c1ccccc1OCC | 365 | 8.5% (inactive) | 0.7% (inactive) | 111% | 33.7% (inactive) | 116% | -0.317 (inactive) | -6.3e-05 (inactive) | 0.00615 (inactive) | 11.1% (inactive) | 7.39% (inactive)
Cc1cc(C)nc(N2CCC(C(=O)NC3CCCCCC3)CC2)n1 | 502 | -11.2% (inactive) | 25.2% (inactive) | 93.6% | 19.9% (inactive) | 90.5% | -0.508 (inactive) | 6.6e-06 (inactive) | 0.00535 (inactive) | 16.4% (inactive) | 16.2% (inactive)
Cc1cc(C)n(-c2nc3sc4c(c3c3nnc(SC(C)C)n23)CC(C)(C)OC4)n1 | 352 | 8.5% (inactive) | 2.2% (inactive) | 113% | -22% (inactive) | 117% | -0.455 (inactive) | 1.9e-05 (inactive) | 0.00472 (inactive) | -16.9% (inactive) | -11.9% (inactive)
CCOc1ccc(OCC)c(NC(=O)C2CCN(c3ncccn3)CC2)c1 | 588 | -14.2% (inactive) | 10.9% (inactive) | 103% | -43.7% (inactive) | 113% | -0.421 (inactive) | -5.1e-05 (inactive) | 0.0054 (inactive) | 8.17% (inactive) | 11.1% (inactive)
O=C(Cn1c(-c2cncs2)nc2ccccc21)NC1CCCC1 | 700 | -12.4% (inactive) | 0% (inactive) | 114% | -9.6% (inactive) | 109% | -0.31 (inactive) | -4.5e-05 (inactive) | 0.00471 (inactive) | 0.467% (inactive) | 16.2% (inactive)
COc1ccc2[nH]c(=O)c(CN(CC3CCCO3)C(=O)Nc3ccc(F)cc3)cc2c1 (stereo not drawn) | 621 | 3% (inactive) | 12.1% (inactive) | 95.3% | -38.1% (inactive) | 114% | -0.512 (inactive) | 7.8e-06 (inactive) | 0.00737 (inactive) | -18.3% (inactive) | -13.3% (inactive)
COc1ccc2cc3cc(C(=O)NCC4CCCO4)oc3nc2c1 (stereo not drawn) | 323 | -7.8% (inactive) | 3.3% (inactive) | 56.8% | -20.5% (inactive) | 108% | -0.0444 (active) | -1.4e-06 (inactive) | 0.00645 (inactive) | -11.2% (inactive) | -36.3% (inactive)
Cc1sc2nc(CN3CCN(S(=O)(=O)c4cccc5nonc45)CC3)[nH]c(=O)c2c1C | 661 | -16.4% (inactive) | 11.8% (inactive) | 60.7% | -55.1% (inactive) | 116% | -0.411 (inactive) | -5.6e-05 (inactive) | 0.00421 (inactive) | 3.59% (inactive) | 1.1% (inactive)
Cc1c(C(=O)NC2CC2)oc2ccc(S(=O)(=O)N3CCCCCC3)cc12 | 635 | 3.4% (inactive) | -2.5% (inactive) | 92.4% | -102% (inactive) | 116% | -0.508 (inactive) | 4.1e-05 (inactive) | 0.00537 (inactive) | -22.3% (inactive) | -28.3% (inactive)
Cc1ccc(C(c2sc3ncnn3c2O)N2CC(C)CC(C)C2)cc1 (stereo not drawn) | 628 | -2.4% (inactive) | 14.8% (inactive) | 80.8% | -22.9% (inactive) | 101% | -0.58 (inactive) | -5.6e-05 (inactive) | 0.00795 (inactive) | 10.9% (inactive) | 35.9% (inactive)
CCN1CCN(C(=O)C2CC(c3ccc(F)cc3)=NO2)CC1 (stereo not drawn) | 538 | 1.5% (inactive) | 3% (inactive) | 102% | 1.4% (inactive) | 108% | -0.621 (inactive) | -4e-05 (inactive) | 0.00735 (inactive) | -8.44% (inactive) | 20.7% (inactive)
Cc1c(Cl)cccc1N1C(=O)c2ccccc2C1=O | 275 | 7.5% (inactive) | -0.9% (inactive) | 90.5% | 16.9% (inactive) | 93.5% | -0.502 (inactive) | -3.6e-05 (inactive) | 0.00611 (inactive) | -1.09% (inactive) | 15.5% (inactive)
COC(=O)Cn1c(=O)c2c(nc3n2CC(C)CN3c2ccc(C)c(C)c2)n(C)c1=O (stereo not drawn) | 561 | -11% (inactive) | -7.5% (inactive) | 110% | -19.2% (inactive) | 118% | -0.535 (inactive) | -4.3e-05 (inactive) | 0.00607 (inactive) | 13.3% (inactive) | 36% (inactive)
O=C(O)C1CCCN1S(=O)(=O)c1ccc2ccccc2c1 (stereo not drawn) | 609 | -3.4% (inactive) | -2.3% (inactive) | 89.5% | -83.6% (inactive) | 106% | -0.627 (inactive) | -2e-06 (inactive) | 0.00297 (inactive) | -1.98% (inactive) | -11.3% (inactive)
CCOc1ccc(-n2cc(C(=O)N3CCN(C)CC3)c3cc(OC)c(OC)cc3c2=O)cc1 | 393 | 8.8% (inactive) | 0.2% (inactive) | 99.4% | -54.1% (inactive) | 121% | -0.524 (inactive) | 1.6e-05 (inactive) | 0.007 (inactive) | -29.8% (inactive) | -2.36% (inactive)
CSc1cccc(NS(=O)(=O)c2ccccc2)c1 | 420 | -1.4% (inactive) | -3.4% (inactive) | 99.5% | -38% (inactive) | 106% | -0.283 (inactive) | -2.2e-05 (inactive) | 0.00527 (inactive) | 9.48% (inactive) | 27.9% (inactive)
CC1CC(C)CN(CCCNC(=O)c2ccc3c(c2)NC(=O)C(N2CCCCC2)S3)C1 (stereo not drawn) | 395 | -7.7% (inactive) | -6.5% (inactive) | 101% | -14.9% (inactive) | 113% | -0.317 (inactive) | 6.4e-06 (inactive) | 0.00531 (inactive) | -18.6% (inactive) | -14.5% (inactive)
COc1ccc(Nc2ncnc3c2cnn3-c2ccccc2)cc1OC | 761 | -15.1% (inactive) | -26.1% (inactive) | 84.3% | -10% (inactive) | 103% | -0.366 (inactive) | 1.2e-05 (inactive) | 0.00554 (inactive) | -10.2% (inactive) | -29.8% (inactive)
Cc1ccc(S(=O)(=O)NCCOC(=O)Nc2sc(=S)n(C)c2C)cc1 | 466 | 1.6% (inactive) | -2.2% (inactive) | 103% | 15% (inactive) | 108% | -0.5 (inactive) | 3.3e-05 (inactive) | 0.00618 (inactive) | -15% (inactive) | 15.5% (inactive)
COc1cc(CN2CCN(C(=O)CC(C)C)CC2)cc(OC)c1O | 642 | -11% (inactive) | -4.6% (inactive) | 99.7% | -52.5% (inactive) | 90.3% | -0.583 (inactive) | -2.8e-05 (inactive) | 0.00548 (inactive) | 5.89% (inactive) | 16% (inactive)
